# Compound activity: PubChem, National Center for Advancing Translational Sciences (NCATS)
# Hits are enriched below; roughly 21% of the tested compounds scored in any of these assays.
# TDP1 cell CPT = growth inhibition of DT40 Tdp1-/-;hTDP1 cells with camptothecin (screen for TDP1 inhibitors); Potency, µM (top dose mostly 46.2 µM), for the others: at the highest dose activity change, negative = growth inhibition, hits mostly inhibitors; hit rate 12% among 420,000; chicken DT40 Tdp1-/-;hTDP1 cells + 20 nM CPT, ATP luminescence, 48 h; also: potency is read from the fitted curve at half-maximal effect; nearly all actives have a fitted effect of over 55% in size
#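 Chicken DT40 Tdp1-/- cells stably complemented with human TDP1 were seeded at 400 cells/well in medium containing 20 nM camptothecin, exposed to pin-transferred compounds, and grown at 37 °C for at least 48 hr. Viability was read as ATP luminescence.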
# DT40 TDP1 no CPT = qHTS for Inhibitors of human tyrosyl-DNA phosphodiesterase 1 (TDP1): qHTS in cells in absence of CPT | AID 686978, 2013 | DT40 Tdp1-/- hTDP1 cells, no CPT, ATP luminescence, 48 h | Potency, µM (titrated, usually from 46.2 µM), for inactives: top-dose activity change, negative = growth inhibition, hits mostly inhibitors | hit rate 15% among 420,000; also: potency is read from the fitted curve at half-maximal effect; nearly all actives have a fitted effect of over 55% in size
#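 Cells were dispensed at 400 per well, compounds added by pin tool, plates incubated ≥48 hr at 37 °C, then CellTiter-Glo added for 30 min at room temperature before luminescence reading. Line: DT40 Tdp1-/- complemented with hTDP1; camptothecin omitted.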
# ELG1 DNA repair = blocks ELG1-dependent DNA repair in HEK293T cells; HEK293T ELG1-luciferase reporter, luminescence, 16 h; DNA damage induced by 5-fluorouridine; Potency, µM (titrated, usually from 46.1 µM), inactives show at the highest dose activity change, negative = inhibition, actives largely listed as inhibitors; hit rate 2.3% among 330,000; AID 504467; also: potency is read from the fitted curve at half-maximal effect; nearly all actives have a fitted effect of over 55% in size
#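 Reporter activity after DNA damage by 5-fluorouridine is monitored. Compound-treated cells incubate 16 hr at 37 °C, then ONE-Glo is added for 30 min before luminescence reading.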
# RORgamma inh = ROR gamma (mouse) transcription inhibition; P51450; Drosophila S2 Gal4-RORgamma UAS-luciferase reporter, 20 h; Potency, µM (doses to about 53.6 µM), for inactives: at the highest dose activity change, negative = inhibition, hits mostly inhibitors; hit rate 5.4% among 310,000; AID 2551; also: potency is read from the fitted curve at half-maximal effect; nearly all actives have a fitted effect of over 60% in size
# Target sequence (P51450 whole entry, looked up, the tested form may be a part): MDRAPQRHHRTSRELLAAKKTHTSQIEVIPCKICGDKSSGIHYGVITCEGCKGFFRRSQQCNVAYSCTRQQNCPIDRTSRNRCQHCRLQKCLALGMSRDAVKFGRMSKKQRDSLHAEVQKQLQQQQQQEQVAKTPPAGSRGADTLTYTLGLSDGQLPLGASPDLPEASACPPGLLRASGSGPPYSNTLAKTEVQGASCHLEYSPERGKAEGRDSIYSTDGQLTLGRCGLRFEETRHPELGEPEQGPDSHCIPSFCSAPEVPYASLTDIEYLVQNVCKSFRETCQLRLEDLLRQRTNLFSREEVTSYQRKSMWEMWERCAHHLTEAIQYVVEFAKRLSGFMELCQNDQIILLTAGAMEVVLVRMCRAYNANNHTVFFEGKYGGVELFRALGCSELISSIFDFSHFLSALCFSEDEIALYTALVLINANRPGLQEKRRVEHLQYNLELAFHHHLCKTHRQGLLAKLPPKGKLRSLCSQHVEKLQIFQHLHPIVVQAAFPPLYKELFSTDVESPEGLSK
#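 A Gal4/UAS one-hybrid system in insect cells: metallothionein-promoter Gal4–ROR gamma fusion plus Photinus luciferase reporter. Copper sulfate 700 uM final, 20 hr ambient incubation, luminescent detection after 10 min with reagent.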
# IL1B secr inh = blocks inflammasome-driven IL-1 beta release; THP-1 LPS/ATP IL-1B secretion, AlphaLISA, 16 h; active compounds read low; activity change, % at 57.5 µM; hit rate 4.7% among 360,000; in the data active = activity change below about -50%; inconclusive = mostly about -30% to -49%
#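 THP-1 cells pretreated 1 hr with compounds (up to 57.5 uM final), then stimulated with LPS (250 ng/mL final) plus ATP (1.25 mM final); secreted IL-1B measured by AlphaLISA after 16 hr, decreased signal indicating inhibition.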
# VP16 counter = Gal4-VP16 reporter inhibition counter-screen; Drosophila S2 Gal4-VP16 UAS-luciferase, luminescence, 20 h; Potency, µM (series often up to 53.6 µM), inactives show at the highest dose activity, negative = inhibition, most hits filed as inhibitors; hit rate 3.5% among 310,000; AID 2546;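 also: Gal4-VP16 expression switched on by copper sulfate through the metallothionein promoter; potency is read from the fitted curve at half-maximal effect; nearly all actives have a fitted effect of over 50% in size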
# The depositor's hits bear a star; ? = inconclusive; . = no result shown; [ ] = another dose, or the depositor's remark. Unless noted, calls follow the shape of the dose curve; as a rule, active = well fitted curve in the direction sought with a large enough effect; inconclusive = small, poorly fitted or top-dose-only effect, or another doubt; inactive = no such curve, though single readings can be large; an effect the other way counts as inactive or inconclusive. % is scaled to controls: 0 for no effect and ±100 for the full control effect.
SMILES,TDP1 cell CPT,DT40 TDP1 no CPT,ELG1 DNA repair,RORgamma inh,IL1B secr inh,VP16 counter
N#Cc1nc(-c2ccc(COc3ccccc3)o2)oc1N1CCCCC1,?,23µM*,.,.,.,.
CC(C)[C@H](NC(=O)Cc1ccccc1)C(=O)OCc1cc(=O)n2c(n1)sc1ccccc12,15µM*,13µM*,2%,14%,8,0%
COc1ccc(OCc2n(CC(=O)OC3CC(C)CCC3C(C)C)c3ccccc3[n+]2C)cc1 (stereo unspecified),3.3µM*,2.3µM*,?,?,-58*,?
CN(C)CCCNc1cc(-c2ccccc2)nc2cc(-c3cccc(F)c3)nn12,?,7.3µM*,?,?,-88*,?
Cc1ccccc1N1CCN(C2CCCN(C(=O)CCC3(C)CC3)C2)CC1 (stereo unspecified),?,?,-9%,1%,-6,-1%
CCC(CC)C(=O)Nc1cccc(C(=O)Nc2ccc3c(c2)OCO3)c1,26µM*,?,?,44%,-17,12%
CC1=NN(C(N)=S)C(=O)C1N=Nc1c(Cl)cc([N+](=O)[O-])cc1Cl (stereo unspecified),?,16µM*,?,0.35µM*,-19,1.6µM*
O=C(COC(=O)CCN1C(=O)C2CC=CCC2C1=O)Nc1ccc(Cl)cc1F (stereo unspecified),-19%,22%,11%,.,5,.
COCCC(=O)N1CCC(Oc2ccc(C(=O)NCCc3cnn(C)c3)cc2)CC1,2%,1%,?,-18%,17,-13%
COC(=O)c1ccccc1N/C=C1\CCc2c(c(C)nn2-c2ccccn2)C1=O,16µM*,?,?,19%,3,2%
C/C(=N\NC(=O)C1CC1)c1ccc(C)c(C)c1,6%,3%,?,12%,-6,8%
CN1CCN(C(=O)CCN2C(=O)/C(=C/c3cccc(Br)c3)SC2=S)CC1,?,12µM*,1%,16µM*,-76*,-14%
O=C(NNC(=O)c1ccccc1O)c1ccc(Cl)c(S(=O)(=O)N2CCc3ccccc32)c1,21µM*,21µM*,22%,.,97,.
C/C(=C(/CCO)SSC[C@@H]1CCCO1)N(C=O)Cc1cnc(C)nc1N,.,.,.,-16%[16.9 µM],.,-3%[17 µM]
Cc1ccc(S(=O)(=O)Nc2cccc(C(=O)NCc3cccnc3)c2)cc1F,?,4.6µM*,-21%,.,16,.
CCCCn1c2nc3ccccc3nc2c2c(=O)n(C(C)CC)cnc21 (stereo unspecified),10µM*,23µM*,0%,1%,?,3%
CCOc1ccccc1NC(=O)CSc1ccc2nnc(CCNS(=O)(=O)c3ccccc3)n2n1,-23%,-21%,.,.,.,.
COc1ccccc1CCn1cnc(C)c1CC(C)C,12µM*,6.5µM*,.,.,4,.
CN(C)S(=O)(=O)N1CCC(Oc2ccc(C(=O)NC3CCOC(C)(C)C3)cc2)CC1 (stereo unspecified),-13%,-15%,0%,2%,15,4%
O=C(CSc1cccc2cccc(Cl)c12)NCc1cccs1,?,26µM*,-4%,19%,-5,-8%
Cc1ccc(NS(=O)(=O)c2cc(-c3n[nH]c(=O)c4ccccc34)ccc2C)cc1,7.3µM*,6.5µM*,?,?,-3,-6%
COc1ccc(CCNC(=O)C2CCN(C(=O)c3ccc(C(C)(C)C)cc3)CC2)cc1OC,?,?,?,?,4,14%
COc1ccccc1CCNC(=O)Cc1c(C)c2cc(Cl)c(O)cc2oc1=O,-27%,-29%,.,.,.,.
CC#CC(=O)NCC1(N(C)Cc2ccccc2)Cc2ccccc2C1,-21%,-6%,-12%,13%,0,8%
CN1/C(=C\C(=S)NC(=O)c2ccccc2Cl)C(C)(C)c2ccccc21,7.3µM*,4.6µM*,3%,7.9µM*,-54*,20µM*
SMILES,TDP1 cell CPT,DT40 TDP1 no CPT,ELG1 DNA repair,RORgamma inh,IL1B secr inh,VP16 counter
Cc1ccc(Nc2nc(NCCCN3CCOCC3)nc(N)c2[N+](=O)[O-])cc1,-7%,-11%,1%,-11%,?,-1%
Cc1cccc(Nc2nc(N)c([N+](=O)[O-])c(N3CC(C)CC(C)C3)n2)c1 (stereo unspecified),?,18µM*,5%,-12%,-101*,?
COc1ccccc1N1CCN(CCn2c(=O)[nH]c3c([nH]c4ccccc43)c2=O)CC1,5%,-4%,.,18%,.,-17%
O=C(NC(=S)Nc1ccccc1N1CCOCC1)c1ccccc1F,?,?,2%,13µM*,-8,20µM*
O=C(NCc1ccco1)C1CCCN(c2ncnc3c2nc2n3CCCCC2)C1 (stereo unspecified),?,13µM*,12%,10%,11,1%
CCCCCCN1CCN(C2CN(CCc3ccccc3)S(=O)(=O)C2)CC1 (stereo unspecified),?,16µM*,.,.,-3,.
COCc1ccc(C(=O)NC2CC(C)(C)Cc3c2cnn3-c2ccc(OC)cc2)o1 (stereo unspecified),6%,?,9%,17%,-18,-17%
CC(OC(=O)c1ccccc1NS(=O)(=O)c1cccc(N)c1)C(=O)N(C)Cc1ccccc1 (stereo unspecified),?,23µM*,?,15%,-12,-13%
O=C(/C=C\Nc1cccc(F)c1)c1cccs1,3%,-29%,?,-40%,3,-13%
CC(=O)Nc1cccc(NCC(=O)Nc2cc(S(=O)(=O)N3CCCCC3)ccc2Cl)c1,?,?,?,.,-20,.
CCS(=O)(=O)N1CCc2cc(C(=O)NCCc3ccccc3)ccc21,-9%,-20%,.,.,.,.
COc1ccc(NC(=O)Cn2cc(C(=O)c3ccccc3OC)c(=O)c3ccc(C)nc32)cc1OC,-19%,?,.,.,.,.
CC(C)N(Cc1ccccc1)C(=O)C1CCN(c2ncnc3c2nc2n3CCCCC2)CC1,?,18µM*,?,11%,-3,-5%
CCN1C(C)=CC(=O)[C@@H](O)[C@H]1c1ccccc1Br,-8%,-9%,.,.,88,.
COc1ccc(Cc2c(-c3ccccc3)nc3ccc(Br)cn23)c(C)c1,21µM*,21µM*,.,.,28,.
Cc1cc(=O)oc2cc(OCC(=O)Nc3ccc(O)c(C(=O)O)c3)ccc12,5%,3%,.,.,.,.
